According to PubChem BioAssay (NCATS):
Inconclusive results are not listed. Activity calls are given as the source filed them. Unless noted, calls come from the whole dose curve; as a rule, active = well fitted curve in the direction sought with a large enough effect; inconclusive = small, poorly fitted or top-dose-only effect, or another doubt; inactive = no such curve, though single readings can be large; an effect the other way counts as inactive or inconclusive.

Columns and labels:
[1] = biological target: Luciferin 4-monooxygenase (Photinus pyralis) (UniProt P08659); test: Biochemical firefly luciferase enzyme assay for NPC (AID 624030);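 note: purified P. pyralis luciferase at 10 nM with luciferin and ATP substrate; nearly all actives have a fitted effect of over 70% in size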; details: purified P. pyralis luciferase, luminescence, 5 min; series mostly up to 58.6 µM
Summary of the method: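 Counter-screen for direct inhibition of the luciferase enzyme by approved-drug library compounds, run at 10 nM enzyme in 50 mM Tris acetate (final). Luminescence was read within 5 min of enzyme-buffer addition and normalized to PTC124 versus DMSO (0%).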

[2] = S16 Schwann cell viability assay (CellTiter-Glo assay) (AID 624031); details: S16 rat Schwann cells viability, 24 h; series mostly up to 57.5 µM;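 note: cellular ATP luminescence as a viability measure; nearly all actives have a fitted effect of over 70% in size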
Summary of the method: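 CellTiter-Glo ATP luminescence counter-screen in untransfected S16 rat Schwann cells, 24h compound exposure at 37 degree Celsius after overnight seeding (500-750 cells/well); response scaled between cell-free wells and DMSO (0% activity), curves classed by r2 and magnitude.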

[3] = S16 Schwann cell PMP22 intronic element beta-lactamase assay (AID 624044; calls by dose curve; note: nearly all actives have a fitted effect of over 15% in size); details: S16 rat Schwann cells, PMP22 element beta-lactamase FRET, 24 h; series mostly up to 38.3 µM
Summary of the method: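 Beta-lactamase reporter under a PMP22 intronic regulatory element in stable S16 rat Schwann cells; 24 h compound exposure. 460 nm blue signal normalized between DMSO (0%) and potassium clavulanate, with 535 nm FRET tracking viability; curves classed by r2 and response.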

AA1029 = test: qHTS profiling for inhibitors of Plasmodium falciparum proliferation (AID 504749); note: nearly all actives have a fitted effect of over 60% in size; details: P. falciparum in erythrocytes, SYBR Green DNA, 72 h; series mostly up to 28.7 µM
Summary of the method: (§1)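 Quantitative HTS: compounds pinned into medium, infected erythrocytes added (0.3% parasitemia, 2.5% hematocrit), 72 h culture at 37 C under 5% CO2. Saponin/Triton lysis with SYBR Green I, overnight RT, then fluorescence read.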

CP260 = test: as above; details: P. falciparum in erythrocytes, SYBR Green DNA, 72 h; series mostly up to 28.7 µM
Summary of the method: as §1

CP297 = test: as above; details: P. falciparum in erythrocytes, SYBR Green DNA, 72 h; series mostly up to 28.7 µM
Summary of the method: as §1

DIV14 = test: as above; details: P. falciparum in erythrocytes, SYBR Green DNA, 72 h; series mostly up to 28.7 µM
Summary of the method: as §1

DIV17 = test: as above; details: P. falciparum in erythrocytes, SYBR Green DNA, 72 h; series mostly up to 28.7 µM
Summary of the method: as §1

ICS = test: as above; details: P. falciparum in erythrocytes, SYBR Green DNA, 72 h; series mostly up to 28.7 µM
Summary of the method: as §1

JCK = test: as above; details: P. falciparum in erythrocytes, SYBR Green DNA, 72 h; series mostly up to 28.7 µM
Summary of the method: as §1

N140 = test: as above; details: P. falciparum in erythrocytes, SYBR Green DNA, 72 h; series mostly up to 28.7 µM
Summary of the method: as §1

TAB165 = test: as above; details: P. falciparum in erythrocytes, SYBR Green DNA, 72 h; series mostly up to 28.7 µM
Summary of the method: as §1

Measured: Potency

Sequence of Luciferin 4-monooxygenase (Photinus pyralis) (P08659 whole entry, looked up): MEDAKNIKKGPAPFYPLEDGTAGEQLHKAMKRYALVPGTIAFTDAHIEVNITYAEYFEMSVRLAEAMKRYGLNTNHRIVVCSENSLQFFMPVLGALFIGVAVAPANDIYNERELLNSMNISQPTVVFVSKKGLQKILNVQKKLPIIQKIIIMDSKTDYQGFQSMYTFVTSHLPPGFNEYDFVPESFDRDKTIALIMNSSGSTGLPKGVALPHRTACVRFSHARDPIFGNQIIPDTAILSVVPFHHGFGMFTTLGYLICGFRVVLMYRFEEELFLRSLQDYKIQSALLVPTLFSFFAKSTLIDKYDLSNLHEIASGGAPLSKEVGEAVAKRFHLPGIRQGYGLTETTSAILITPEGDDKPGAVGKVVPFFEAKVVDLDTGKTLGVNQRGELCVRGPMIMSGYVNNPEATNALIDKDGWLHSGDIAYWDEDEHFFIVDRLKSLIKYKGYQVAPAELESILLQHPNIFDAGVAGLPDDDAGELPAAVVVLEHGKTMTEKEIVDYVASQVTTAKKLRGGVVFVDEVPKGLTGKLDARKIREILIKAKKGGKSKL

C[C@@H]1O[C@@H](O[C@H]2C[C@@H](O)[C@@]3(CO)[C@H]4[C@H](O)C[C@]5(C)[C@@H](C6=CC(=O)OC6)CC[C@]5(O)[C@H]4CC[C@@]3(O)C2)[C@@H](O)[C@H](O)[C@H]1O
inactive: all assays above
